Source: PubChem BioAssay (National Center for Advancing Translational Sciences (NCATS))
D1 antagonist: Antagonist of Human D 1 Dopamine Receptor: qHTS. HEK293 TREx D1 cells, calcium flux, dopamine EC80; hits give low values. D(1A) dopamine receptor (Homo sapiens), P21728. activity change, negative = inhibition, % at 10 µM. 360,000 compounds, 3.2% hits; in the data active = activity change below about -30%; also: % is scaled to controls: 0 for no effect and ±100 for the full control effect
Target sequence (P21728 whole entry, looked up): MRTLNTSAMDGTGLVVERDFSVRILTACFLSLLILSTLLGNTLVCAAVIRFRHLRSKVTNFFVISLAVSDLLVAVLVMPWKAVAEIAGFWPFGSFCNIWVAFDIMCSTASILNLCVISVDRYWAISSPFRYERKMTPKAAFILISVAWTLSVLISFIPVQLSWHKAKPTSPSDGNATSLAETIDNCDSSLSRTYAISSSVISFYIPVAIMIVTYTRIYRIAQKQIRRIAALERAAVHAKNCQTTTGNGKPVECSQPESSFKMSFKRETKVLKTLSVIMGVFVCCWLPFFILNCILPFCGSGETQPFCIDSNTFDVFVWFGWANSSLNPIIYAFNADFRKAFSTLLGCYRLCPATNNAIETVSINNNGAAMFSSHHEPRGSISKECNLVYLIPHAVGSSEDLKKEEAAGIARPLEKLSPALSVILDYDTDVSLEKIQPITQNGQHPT
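Kinetic fluorescence of a calcium dye serves as the read-out. D1-expressing Hek293 Trex cells, induced overnight at 30 C, are exposed to compound for 180 s before an EC80 dopamine addition, then read 180 s further.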
D1 PAM: Potentiators of Human D1 Dopamine Receptor: qHTS. potentiation, % at 10 µM. 360,000 compounds, 0.036% hits. HEK293 TREx D1 cells, calcium flux, dopamine EC20 potentiation. AID 504651, 2011. D(1A) dopamine receptor (Homo sapiens), P21728; in the data active = potentiation above about 30%; also: 0% is about no effect
GRP78 ERSR act: qHTS for Inducers of the Endoplasmic Reticulum Stress Response (ERSR) in Human Glioma: qHTS. U87-MG GRP78 promoter luciferase reporter, 16 h. 420,000 compounds, 0.02% hits. Potency, µM, for inactives: at the top dose activation, hits mostly activators; active = well fitted activation curve with a large enough effect; inconclusive = small, poorly fitted or top-dose-only effect; inactive = no such curve, though single readings can be large or run the other way; also: potency is read from the fitted curve at half-maximal effect; series mostly up to about 76 µM; % of control where 0% means no effect; nearly all actives have a fitted effect of over 35% in size
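Stably transfected U87-MG human glioma cells carrying a GRP78-based luminescent sensor were seeded at 1000 cells/well, pin-dosed with compounds and incubated 16 h. Luciferase reagent was then added, and end-point luminescence was read after 10 min at room temperature.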
TRHR agonist: qHTS for Small Molecule Agonists and Allosteric Enhancers of Human TRH Receptor: Primary Screen for Agonists | Thyrotropin-releasing hormone receptor (Homo sapiens), P34981 | TRHR cells, calcium flux fluo-8, FDSS agonist mode | activation, % at 2 µM | 360,000 compounds, 0.18% hits | AID 493084, 2011; also: 0% is about no effect
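Steps: seed TRHR cells overnight; add fluo-8 no-wash Ca dye, RT 30 min–1.5 h; record 10 s baseline; pin-transfer compounds; monitor fluorescence 1 cycle/s for the agonist window. Calcium increases flag candidate agonists.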
TRHR enhancer: qHTS for Small Molecule Agonists and Allosteric Enhancers of Human TRH Receptor: Primary Screen for Enhancers | Thyrotropin-releasing hormone receptor (Homo sapiens), P34981 | TRHR cells, fluo-8 calcium fluorescence, EC20 TRH enhancement | enhancement, % at 2 µM | 360,000 compounds, 0.66% hits | AID 493056, 2011; in the data active = enhancement above about 30%; also: 0% is about no effect
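Enhancer read-out: after compound pinning and an initial kinetic agonist-mode read, an EC20 of TRH (10 nM final) was injected and fluo-8 calcium signal (Ex 480/Em 530) followed at 1 s/cycle for 100 cycles in TRHR-expressing cells.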
D1 ag: Allosteric Agonists of the Human D1 Dopamine Receptor: qHTS | D(1A) dopamine receptor (Homo sapiens), P21728 | HEK293 T-REx D1 cells, calcium flux, agonist mode | activation, % at 2 µM | 360,000 compounds, 1% hits | AID 504660, 2011; also: 0% is about no effect
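Tetracycline-induced HEK293 TREx D1 cells, force-coupled to calcium signalling, were dye-loaded with a no-wash calcium kit. Compound was pin-added after a 10 s baseline. Fluorescence was read kinetically at 1 cycle/s for 180 s, with calcium rises flagged as agonism.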
Active calls of the source: *; ? = inconclusive; . = no result given. The list is not random: actives were taken first. Their share in the collection is about 4%. Rule as the data show it, unless noted: active = activation above about 30%; inactive = the rest.

SMILES	D1 antagonist	D1 PAM	GRP78 ERSR act	TRHR agonist	TRHR enhancer	D1 ag
CC(=O)NC(Cc1ccccc1F)C(=O)NC1CCN(S(=O)(=O)c2ccccc2)CC1 (configuration not stated)	17	-3	-3%	0	2	0
COC(=O)C1Cc2ccccc2CN1S(=O)(=O)c1ccc(F)cc1 (configuration not stated)	-36*	-3	-6%	0	-6	0
Cc1ccc(Cn2cc(S(=O)(=O)c3ccc(C(C)C)cc3)c(=O)c3cc4c(cc32)OCO4)cc1	0	4	-5%	1	16	5
Cn1c(Oc2ccc(Cl)c3cccnc23)nc2c1c(=O)n(Cc1ccccc1Cl)c(=O)n2C	5	-2	.	0	-2	2
Fc1ccc(Nc2nc(NCc3ccco3)c3ccccc3n2)cc1	-46*	-19	-12%	2	-4	23
COc1cccc(N2C(=O)Nc3ccc(Br)cc3C2(O)C(=O)NCCN(C)C)c1 (configuration not stated)	4	-7	0%	0	-17	6
CC(=O)c1ccc(NC(=O)CN2C(=O)/C(=C/C=C/c3ccccc3)SC2=S)cc1	-5	5	4%	0	2	3
CSCCC(NC(=O)c1cc(CC(C)C)oc1C)C(=O)O (configuration not stated)	-3	1	10%	0	2	3
CCCC1O[C@@H]2C[C@H]3[C@@H]4CCC5=CC(=O)C=C[C@]5(C)[C@H]4[C@@H](O)C[C@]3(C)[C@]2(C(=O)CO)O1 (some centres not stated)	-23	-5	-4%	1	33*	2
CCOC(=O)c1sc2nc(CSc3ccccc3)nc(NCCN(C)C)c2c1C	-20	-10	-1%	-1	-12	50*
O=C(CCS(=O)(=O)c1cccc2nonc12)N1CC(=O)N(CCc2ccccc2)C(=O)C1	-91*	-2	2%	0	2	11
COc1cc(-c2nnc3sc(Cc4ccccc4)nn23)cc(OC)c1OC	2	-10	-6%	0	-2	2
CC(=O)N1C[C@H]2CON(C)[C@H]2C[C@H]1c1ccc(-c2ccc(C#N)cc2)cc1	.	.	-1%	.	.	.
COc1ccccc1NS(=O)(=O)c1cc(NC(=O)c2ccncc2)ccc1N1CCOCC1	-11	-5	-3%	0	1	1
O=C(CCc1ccccc1)NC(=S)Nc1ccccc1[N+](=O)[O-]	-34*	-1	4%	0	-3	-1
COc1cc(CN(C(=O)c2ccc(OC(C)C)cc2)C2CCS(=O)(=O)C2)cc(OC)c1OC (configuration not stated)	7	0	-4%	-1	5	0
Cc1cc2cc(CNC(=O)Cc3ccc([N+](=O)[O-])cc3)ccc2n1C	-31*	-14	-2%	0	-1	3
O=C(NCCc1ccc2c(c1)OCCO2)c1cc(S(=O)(=O)N2CCCC2)ccc1Cl	-32*	-6	-3%	0	2	16
NC(=Nc1ccc(Cl)cc1)c1ccccc1	-53*	-3	4%	31*	-19	71*
N#C/C(=C\c1ccc(/C=C(/C#N)c2nn(CCO)c(N)c2C#N)cc1)c1nn(CCO)c(N)c1C#N	18	-5	-1%	1	1	14
Cc1ccc(-n2ncc3c(NCCO)ncnc32)cc1Cl	-39*	-3	-4%	0	-9	5
CC(NC(=O)C1CCN(S(=O)(=O)c2cccc3nonc23)CC1)c1ccccc1 (configuration not stated)	-4	-7	-6%	0	-6	2
COCCNc1nc(NCc2cccc(Cl)c2)c2cnn(C)c2n1	-6	0	.	1	-4	5
CCN(CC)CCN(C(=O)c1ccc(C(=O)c2ccccc2)cc1)c1nc2cc3c(cc2s1)OCO3	-10	0	-5%	0	0	5
O=c1[nH]c(=O)n(CCO)c2nnn(Cc3ccccc3)c12	-31*	-9	-6%	0	2	3
SMILES	D1 antagonist	D1 PAM	GRP78 ERSR act	TRHR agonist	TRHR enhancer	D1 ag
Cc1c(C(C)C)c(=O)n(-c2ccc(S(=O)(=O)NCc3ccccc3)cc2)n1C	-15	-4	-2%	0	-11	7
COc1ccc(/C(C)=N/NC(=O)c2ccc(CSc3nncn3C)cc2)cc1	-17	-4	-4%	0	1	3
CC(NC(=O)c1ccccc1F)c1nnc(SCC(=O)N2CCN(c3ccccc3)CC2)n1C (configuration not stated)	-5	-5	-6%	-1	12	0
CN(C)CCCN(C(=O)c1ccc(C(=O)c2ccccc2)cc1)c1nc2ccc(F)cc2s1	-33*	-10	-5%	-1	10	70*
O=C(N1CCNCC1)N1CCOCC1	-2	-1	.	1	-5	0
O=C(c1ccccc1)C1CCN(C(=O)c2ccco2)CC1	-3	59*	1%	0	0	2
CCOc1cc(C(=O)N(Cc2nc(-c3ccc(C)cc3)no2)C(C)C)cc(OCC)c1OCC	-35*	1	0%	1	-1	19
Cc1cccc(CNCc2ccccc2)c1	-10	-4	-2%	0	-1	5
COCCN(C(=O)c1cccc(N2C(=O)CCC2=O)c1)c1nc(-c2ccc([N+](=O)[O-])cc2)cs1	-15	-3	-4%	0	-5	10
O=C(OCCN1CCN(C2=NS(=O)(=O)c3ccccc32)CC1)c1ccccc1F	-32*	-1	-5%	0	11	2
Cc1ccc(C2C3=C(CC(C)(C)CC3=O)OC3=C2C(=O)CC(C)(C)C3)cc1	5	-6	-3%	0	6	0
CN(C)C(=O)/C(=C/c1ccc(-c2cccc([N+](=O)[O-])c2)o1)NC(=O)c1ccccc1	-56*	-2	-3%	-1	-3	5
Cc1ccc(-n2nc(C)c(C(=O)NCCCN3CCN(c4ccccc4F)CC3)c2-n2cccc2)cc1	-47*	-4	-7%	-1	7	22
CN(C)C(CNC(=O)c1ccc(-c2ccccc2)cc1)c1ccccc1 (configuration not stated)	-3	-6	3%	1	31*	3
CN1CC(=O)Nc2cc(C(=O)O)ccc21	-31*	-2	-2%	0	1	-1
O=C(Cc1ccccc1Cl)NC1(O)C(=O)c2ccccc2C1=O	-7	-5	4%	-1	14	3
CC(=O)c1cccc(NC(=O)Nc2csc3c2CCCC3)c1	-18	-2	3%	0	-1	10
CCOc1ccc(-n2c(=O)c3c(C)c(C)sc3n(CC(=O)Nc3ccc(CC)cc3)c2=O)cc1	-12	1	-2%	0	-1	3
CC(C)c1ccc(NC(=O)COc2ccccn2)cc1	-91*	-9	0%	1	6	2
